MT1-MMP txn act: activates MT1-MMP transcription. HT1080 MT1-MMP promoter luciferase reporter, luminescence, overnight; active compounds read high. 86,000 tested, 0.16% active. AID 750. activation factor at 10 µM;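 active means activation factor of at least 2 for MT1-MMP transcription at 10 µM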
Measles CPE: protection of cells from measles virus. Measles virus-infected cells, CPE protection, absorbance. protection (pct of control), % at 4 µM. 140,000 tested, 1.5% active. AID 841; in the data active means protection mostly above about 24%, no sharp cut-off; inactive means mostly below about 26%
Smad3 inh: Smad3 (human) transcription factor binding inhibition; inhibition, % at 25 µM; TR-FRET Smad3/Dy647-FoxH1 peptide binding, europium anti-His; 88,000 tested, 0.29% active;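 active means compounds that reduce the energy-transfer binding signal between the protein and its labelled peptide by more than half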;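 further: 0% = Smad3 plus labelled peptide maximal FRET and 100% = peptide-only background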
Target sequence (P84022 whole entry, looked up): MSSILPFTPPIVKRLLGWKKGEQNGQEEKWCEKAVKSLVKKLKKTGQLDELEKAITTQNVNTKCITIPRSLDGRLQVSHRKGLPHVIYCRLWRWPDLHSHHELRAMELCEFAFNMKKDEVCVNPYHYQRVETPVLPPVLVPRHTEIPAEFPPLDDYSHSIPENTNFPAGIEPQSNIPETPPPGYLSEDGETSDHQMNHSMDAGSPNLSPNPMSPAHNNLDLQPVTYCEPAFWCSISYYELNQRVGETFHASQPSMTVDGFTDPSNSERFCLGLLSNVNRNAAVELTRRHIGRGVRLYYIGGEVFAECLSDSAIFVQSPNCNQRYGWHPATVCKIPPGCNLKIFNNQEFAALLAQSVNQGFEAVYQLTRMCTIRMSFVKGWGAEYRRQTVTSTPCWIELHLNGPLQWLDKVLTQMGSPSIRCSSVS
Numbers without * were called inactive; [ ] = remark or other dose. Compounds with a hit are over-represented: about 1.7% of the library has one in this group of screens.

Screening O=C(O)c1nnsc1COCc1ccccc1 returned Smad3 inh -5.
CCOc1cc(/C=N/NC(N)=O)cc(Br)c1OCC(=O)Nc1cccc2ccccc12 was read as Measles CPE 45*.
`Cn1c(=O)n(C)c2cc([N+](=O)[O-])c(N3CCN(S(=O)(=O)c4ccc5ccccc5c4)CC3)cc21` gave Measles CPE 33*.
Cc1cc(C)c2[nH]c(=O)c(CN(CC3CCCO3)C(=S)NCc3ccco3)cc2c1 (stereo not given) was read as Measles CPE 10.
Screening O=C(COc1ccccc1)N1CCN(c2ccccc2)CC1 returned Measles CPE 3.
Screening O=C(c1cc(Br)ccc1O)c1cc(Br)ccc1O returned Smad3 inh 11.
`CC(C)C(C(=O)Nc1nccs1)c1ccccc1` (stereo not given) gave MT1-MMP txn act 1, Measles CPE 3 and Smad3 inh -13.
Screening COc1ccc(S(=O)(=O)Cc2ccc(C(=O)NCc3cccnc3)o2)cc1 returned MT1-MMP txn act 1, Measles CPE 2 and Smad3 inh 30.
For Cc1nn(C)cc1CNC(=O)c1cc2n(n1)C(C(F)(F)F)CC(c1cccs1)N2 (stereo not given) the results were MT1-MMP txn act 1, Measles CPE 20* and Smad3 inh 0.
Cc1cc(C(=O)NN=C2C3CC4CC(C3)CC2C4)c2ccccc2n1 was read as Measles CPE 0.
CN1CSC2=C(C#N)C(c3cccc(OCc4ccccc4)c3)CC(=O)N2C1 (stereo not given) was read as MT1-MMP txn act 1.3, Measles CPE 63* and Smad3 inh 2.
Screening CCC(C(=O)N1CCc2cc(OC)c(OC)cc2C1)c1ccccc1 (stereo not given) returned MT1-MMP txn act 1.1, Measles CPE 15 and Smad3 inh -8.
Cc1cc(C)n(-c2cc(N3CCN(C(=O)c4ccc(C(C)(C)C)cc4)CC3)ccc2[N+](=O)[O-])n1 was read as Measles CPE 9.
Screening NCc1cccc(-n2cccn2)c1 returned MT1-MMP txn act 1.1, Measles CPE 22 and Smad3 inh 2.
`COc1ccc(-c2nnc(SCC(=O)c3cccs3)n2-c2ccc(Cl)cc2)cc1` gave Measles CPE 22.
`CCCNC(=O)CSC1=N/C(=C/c2ccc(F)cc2)C(=O)N1CC` gave Measles CPE 11.
`CC(C)C(NC(=O)COc1ccccc1)C(=O)O` (stereo not given) gave MT1-MMP txn act 1, Measles CPE 44* and Smad3 inh 6.
For O=c1[nH]c(SCc2cccc([N+](=O)[O-])c2)nc2nc[nH]c12 the results were Smad3 inh 0.
Screening O=C(CC(c1ccccc1)c1ccco1)Nc1nccs1 (stereo not given) returned Measles CPE 25*.
For Cc1ccc(S(=O)(=O)Nc2ccccc2C=O)cc1 the results were Smad3 inh -8.
Screening CC(=O)c1cnn(-c2cc(Oc3cccc(C)c3)ncn2)c1C returned Measles CPE 51*.
CCCCC(c1nnnn1Cc1ccco1)N1CCN(C(=O)c2ccco2)CC1 (stereo not given) was read as MT1-MMP txn act 1.2, Measles CPE 39 and Smad3 inh -11.
Screening O=C(Cn1cnc2c(nnn2Cc2ccccc2)c1=O)N1CCCc2ccccc21 returned MT1-MMP txn act 1.1, Measles CPE 11 and Smad3 inh 0.
Screening CC(=O)c1cccc2c(O)c(C3=Nc4ccccc4C3=O)[nH]c12 returned MT1-MMP txn act 2.3*, Measles CPE 21 and Smad3 inh 0.
COC(=O)[C@@H]1C[C@@]2(O)[C@@H](O)[C@@H](O)[C@@H](O)C[C@H]2N1Cc1ccc(N2CCOCC2)cc1 was read as MT1-MMP txn act 1.1.
Screening COc1cccc(/C=N/Nc2snc(SC)c2C#N)c1 returned MT1-MMP txn act 1.9, Measles CPE 9 and Smad3 inh -3.
`COc1ccc(CNC(=S)Nc2cccc(C)c2)cc1` gave MT1-MMP txn act 1.1, Measles CPE 40* and Smad3 inh 3.
Screening CC(C)(C)CNCCO returned Smad3 inh -8.
Screening O=c1c[n+](CCCC[n+]2cc(=O)o[nH]2)[nH]o1 returned Smad3 inh -7.
Screening O=C(CCC1COc2ccccc2O1)Nc1ccc(Cl)cn1 (stereo not given) returned MT1-MMP txn act 1.1, Measles CPE 6 and Smad3 inh 7.
For CC(=O)Nc1cccc(-c2csc(NCc3ccco3)n2)c1 the results were MT1-MMP txn act 1.4, Measles CPE 27* and Smad3 inh -4.
For S=C(NCCC(c1ccccc1)c1ccccc1)Nc1ccccc1Cl the results were Measles CPE 8.
For CNC[C@@H](SC)c1ccc(O)c(O)c1 the results were Smad3 inh 15.
`O=C1c2ccccc2C(=O)c2c1ccc(N1C(=O)c3ccccc3C1=O)c2-c1c(N2C(=O)c3ccccc3C2=O)ccc2c1C(=O)c1ccccc1C2=O` gave Smad3 inh 37.
`O=C1CCCC2=C1C1(O)C(=O)c3ccccc3C1(O)O2` (stereo not given) gave MT1-MMP txn act 0.9, Measles CPE 5 and Smad3 inh 66*.
`Nc1nc2c(c(=O)[nH]1)N[C@H](CCNc1ccc(C(=O)O)cc1)CN2` gave Smad3 inh -7.
Nc1c(N2CCOCC2)cc(Cl)c2nonc12 was read as MT1-MMP txn act 1.4, Measles CPE 4 and Smad3 inh -9.
`COc1cc(/C(C)=N/NC(=S)NC(C)C)cc(OC)c1OC` gave Measles CPE 12.
Cc1cccc(OCC(=O)NNC(=O)C2CCCCC2C(=O)O)c1 (stereo not given) was read as Measles CPE 18.
O=C(CN1C(=O)COc2ccccc21)NCCCN1CCc2ccccc2C1 was read as MT1-MMP txn act 1.2, Measles CPE 27* and Smad3 inh 8.
For Cc1ccccc1-c1noc(-c2ccc(O)cc2)n1 the results were MT1-MMP txn act 1.1, Measles CPE 11 and Smad3 inh 5.
Screening CC(C)CCn1c(S(=O)(=O)O)nc2ccccc21 returned MT1-MMP txn act 1.2, Measles CPE 5 and Smad3 inh 3.
Screening COCCOCCOCCC(=O)NC1CC2CCC1(C)C2(C)C (stereo not given) returned MT1-MMP txn act 1.1, Measles CPE 51* and Smad3 inh -9.
`COc1cccc(OCCCCCCN2CCOCC2)c1` gave MT1-MMP txn act 1.2, Measles CPE 24 and Smad3 inh 7.
N=c1sc2ccccc2n1CCS (tested in a mixture with another compound) was read as Smad3 inh 25.
CCCCCc1nc2sc3c(c2c(=O)n1NC(=O)c1ccc([N+](=O)[O-])cc1)CC(C)(C)OC3 was read as Measles CPE 9.
`Cc1ccc(S(=O)(=O)NCCc2nnc3ccc(SCC(=O)Nc4nc5ccccc5s4)nn23)cc1` gave Measles CPE 30*.
